Source: PubChem BioAssay AID1063 (University of Pittsburgh Molecular Library Screening Center, 2008)
The campaign covered roughly 200,000 compounds. About 18,000 (9%) were called active. Rule as the data show it: active = inhibition above about 50%; inactive = the rest. The full list was thinned out, with actives kept by preference.

Test: Leishmania major promastigote growth inhibition, primary screen (AID 1063);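 also: promastigotes grown with compound for 44 hours at 28 °C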
Details: Leishmania major promastigotes, resazurin fluorescence viability; at 10 µM; hits give high values

SMILES | inhibition
O=C(Nn1c(-c2ccc(Cl)cc2)nc2ccccc2c1=O)c1cccnc1Cl | 55.3% (active)
O=c1oc(-c2ccco2)nc2sc3c(c12)CCCCC3 | -6.27% (inactive)
O=C(NCC1COc2ccccc2O1)C1(c2ccccc2)CCCC1 (centres undefined) | 4.71% (inactive)
CN(CCc1cn[nH]c1)C(=O)CC1C(=O)NCCN1Cc1cccc(Oc2ccccc2)c1 (centres undefined) | 0.64% (inactive)
N/C(=N\OC(=O)CCCC(=O)O)c1ncc(C(F)(F)F)cc1Cl | -0.94% (inactive)
COc1cccc2cc(/C(C)=N/NC(=O)c3ccco3)oc12 | 31% (inactive)
COCCN(C(=O)C(C)C)c1nnc(-c2ccc(C(C)(C)C)cc2)s1 | 8.79% (inactive)
CCOc1ccc(C(CC(=O)O)n2cnnn2)cc1OC (centres undefined) | -5.12% (inactive)
COc1ccc(NC(=O)CCNS(=O)(=O)c2ccc3c(c2)c(=O)n(C)c(=O)n3C)cc1OC | -8.95% (inactive)
COc1cc(OC)cc(-c2nnc(N(C)C(=O)c3ccncc3)s2)c1 | -3.83% (inactive)
CCCCC(O)(CCCC)C(=O)NN(C(=O)CCl)c1ccccc1 | 54.5% (active)
COc1ccc(C(=O)NC2CCN(C(=S)NCCc3ccccc3)CC2)cc1 | -3.89% (inactive)
C/C(=N/N1CCN(Cc2cccc3ccccc23)CC1)c1cccnc1 | 17.2% (inactive)
COc1cc(NC(=O)c2ccccc2NS(=O)(=O)c2ccc(Cl)s2)cc(OC)c1 | 74.3% (active)
CCOC(=O)C1(Cc2cccc(OC)c2)CCCN(S(=O)(=O)c2cccnc2)C1 (centres undefined) | 1.74% (inactive)
Cc1nc(S(=O)(=O)c2ccc(Br)cc2)nc2c1CCC2 | -6.99% (inactive)
COc1ccc(CN2CCNC(=O)C2CC(=O)N(C)Cc2ccccn2)cc1OC (centres undefined) | 0.79% (inactive)
COC(=O)c1onc(-c2c(OC)cc(OC)cc2OC)c1C(=O)OC | -8.2% (inactive)
CCc1ccc(N2CC(O)=C(c3nc4ccccc4c(=O)[nH]3)C2=N)cc1 | -1.01% (inactive)
OCCNCc1cccc(OCc2ccccc2Cl)c1 | 88.8% (active)
CCOC(=O)N1CCN(CCC(=O)Nc2cc(OC)ccc2OC)CC1 | -3.46% (inactive)
O=C(NCCCn1ccnc1)c1cc(-c2ccccc2)on1 | 2.53% (inactive)
COc1ccccc1-c1nnc(NC(=O)c2cccc(N3C(=O)CCC3=O)c2)o1 | -4.87% (inactive)
COc1ccc(NC(=S)SC)cc1OC | 80.4% (active)

SMILES | inhibition
CC(=O)Nc1ccc(S(=O)(=O)N(C)c2ccc(OCC(=O)OCC(=O)N3CCCCC3)cc2)cc1 | -6.69% (inactive)
CCCCN(C)CCNC(=O)CSCc1ccc(C)cc1 | 35.7% (inactive)
Cc1ccccc1N/C(SCc1ccc(Cl)cc1)=C(/C#N)C(N)=O | 25.8% (inactive)
COc1ccc(N(C(=O)c2cccnc2)S(=O)(=O)c2ccc3c(c2)n(C)c(=O)n3C)cc1 | 0.4% (inactive)
O=C(c1cccs1)N1CCN(C(=O)N2CCOCC2)CC1 | -6.96% (inactive)
Fc1ccc2nc(Nc3nc4c(s3)CCCC4)sc2c1 | 77.9% (active)
CCOC(=O)Cc1csc(NC(=O)COc2ccc3c(C)cc(=O)oc3c2)n1 | 13.5% (inactive)
O=C(O)c1ccccc1-c1ccccc1C(=O)Nc1nccs1 | -1.78% (inactive)
C=CCn1cc(-c2cccc(C(F)(F)F)c2)cc(C#N)c1=O | 10.4% (inactive)
CC(=O)c1cccc(CN2CCC(CO)(Cc3ccccc3)CC2)c1 | 14% (inactive)
O=C(CN(CC1CCCO1)C(=O)CNS(=O)(=O)c1ccc(F)cc1)NCc1ccco1 (centres undefined) | -10% (inactive)
O=C(COc1ccccc1F)NC1CC1 | -1.88% (inactive)
CC(C)C(O)C1CCN(Cc2nc(Cc3ccccc3Cl)no2)CC1 (centres undefined) | 1.45% (inactive)
Cc1ccc(S(=O)(=O)N(CC(=O)NN=C2CCN(C)CC2)c2ccc(F)cc2)cc1 | -0.06% (inactive)
Cc1nc([N+](=O)[O-])cn1CC(=O)Nc1ccc2c(c1)OCO2 | -4.99% (inactive)
O=C1CSC(c2ccccc2)N1c1nc(-c2ccc(Cl)cc2Cl)cs1 (centres undefined) | -6.37% (inactive)
CCN(c1ccccc1)S(=O)(=O)c1ccc(NC(=O)C(C)(C)C)cc1 | 0.65% (inactive)
O=C(N/N=C/c1ccco1)c1ccc(NC(=O)C2CC2)cc1 | 5.98% (inactive)
O=C(CC1Nc2ccccc2NC1=O)Nc1ccccc1NC(=O)CC1Nc2ccccc2NC1=O (centres undefined) | -4.12% (inactive)
CN1CCNC(=O)C1CC(=O)NCCC1=CCCCC1 (centres undefined) | 4.58% (inactive)
Cc1cccc(C(=O)OC(C)CN2CCN(C)CC2)c1 (centres undefined) | 3.94% (inactive)
CC1CN(/C=C/C(=O)C(F)(F)F)CC(C)O1 (centres undefined) | -1.49% (inactive)
COc1ccc(-n2cnc3cc(C(=O)NC4CCCC4)ccc32)cc1 | 1.49% (inactive)
CC(Oc1ccc(Br)cc1Br)C(=O)NC1CCCC1 (centres undefined) | -1.48% (inactive)

SMILES | inhibition
CC1CCCN(CC(O)COc2ccc3c(c2)OCO3)C1 (centres undefined) | 54.4% (active)
O=C(O)/C=C/c1ccc(S(=O)(=O)N2CCCCCC2)cc1 | -3.02% (inactive)
CCC(C)NC(=O)CN(C1CCCCC1)S(C)(=O)=O (centres undefined) | 1.28% (inactive)
O=C(/C=C/c1ccc2c(c1)OCO2)NCc1cn2cc(Cl)ccc2n1 | -4.11% (inactive)
CCOC(=O)c1c(NC(=O)C2CC=CCC2C(=O)O)sc(C)c1CC (centres undefined) | 0.64% (inactive)
COc1cccc(/C=N/NC(=O)c2[nH]nc3c2CCc2ccccc2-3)c1O | 98% (active)
CCc1c(O)cc2n(c1=O)-c1ccccc1C2(C)C | 51.1% (active)
CCN(CC)CCCSc1nc2ccccc2s1 | 70.2% (active)
CC1=NNC(=O)C1CCC(=O)N/N=C\c1ccc(Cl)c(Cl)c1 (centres undefined) | -3.71% (inactive)
Cc1[nH]n(-c2ccc(Cl)cc2)c(=O)c1/C=N/n1c(C)nc2ccccc2c1=O | -14.5% (inactive)
Cc1cc(Cl)ccc1OCCCC(=O)NCc1ccncc1 | -0.52% (inactive)
COCCNC(=O)/C(C#N)=C/c1nc(N(C)C)n(-c2ccc(F)cc2)c1Cl | 10.3% (inactive)
CCCC1(C(=O)OC)NC(c2ccco2)C2C(=O)N(C)C(=O)C21 (centres undefined) | 4.05% (inactive)
CCCCN(CC)C(=S)Nc1ccc2nc3n(c(=O)c2c1)CCCCC3 | 55.5% (active)
Cc1ccccc1-n1c(SCC(=O)NCc2cccs2)nnc1-c1ccncc1 | 53% (active)
CNC(=S)NNC(=O)c1cccn(Cc2ccccc2)c1=O | -2.81% (inactive)
CCOc1ccc(NC(=S)N2CCCCCC2)cc1 | 3.65% (inactive)
CC(Sc1nnnn1C)C(=O)NC(=O)NC1CCCCC1 (centres undefined) | -2.91% (inactive)
O=C(NCc1ccco1)c1ccc(NS(=O)(=O)c2cccc([N+](=O)[O-])c2)cc1 | -9.32% (inactive)
O=C(CCCN1C(=O)/C(=C/c2ccccc2)SC1=S)Nc1ccc(O)cc1 | 56.3% (active)
CCOc1ccc(NC(=O)CN2CCN(CC(=O)Nc3ccc(OC)cc3)CC2)cc1 | 39.6% (inactive)
COc1ccccc1N(CC(=O)N1CCCCC1)S(=O)(=O)c1ccccc1 | -2.25% (inactive)
Cc1ccc(-c2cc(C(=O)N/N=C/C=C/c3ccco3)c3ccccc3n2)cc1C | 55.7% (active)
COc1ccc(-n2cc(CNC3CCOCC3)c(-c3cccc(F)c3)n2)cc1 | 31.6% (inactive)

SMILES | inhibition
CCOC(=O)C1=C(CC)OC(N)=C(C#N)C1c1ccc(F)cc1F (centres undefined) | 11.4% (inactive)
Cc1nn(CC(=O)Nc2ccc(N(C)C)cc2)c(C)c1[N+](=O)[O-] | 0.03% (inactive)
CCOc1ccc(-n2c(SCC(=O)NC3CCS(=O)(=O)C3)nnc2-c2cccnc2)cc1 (centres undefined) | -3.53% (inactive)
C=CCOC(=O)C1=C(C)N=C2SCCC(=O)N2C1/C=C/c1ccccc1OC (centres undefined) | 7.43% (inactive)
CN(C)CCOCCOc1ccc(Cl)c2ccccc12 | 98.1% (active)
Cc1ccc(N(C(=O)Cc2cccs2)C(C(=O)NCC2CCCO2)c2ccncc2)cc1 (centres undefined) | 3.99% (inactive)
O=C(N/N=C/c1ccc2c(c1)OCO2)c1ccc(Cn2cc([N+](=O)[O-])cn2)o1 | 87% (active)
CCOc1cccc(/C=N/N2C(=O)CSC2=S)c1O | 2.44% (inactive)
Cc1ccc(-c2noc(CCC(N)=O)n2)cc1 | -4.98% (inactive)
O=C(CN1C(=O)NC2(CCCCCC2)C1=O)NC1CC1 | -1.36% (inactive)
CC1CN(C(=O)c2ccc3c(c2)OCO3)OC(c2ccccc2)O1 (centres undefined) | 71.5% (active)
CC(CC(=O)O)C(=O)c1ccc(Cl)c([N+](=O)[O-])c1 (centres undefined) | -1.01% (inactive)
NC(=O)COC(=O)/C=C/c1ccc2ccccc2n1 | 8.85% (inactive)
CCOC(=O)/C(=C\c1ccc([N+](=O)[O-])cc1)C(=O)c1cc(C(C)=O)c(Nc2ccccc2)s1 | 101% (active)
O=C(NC1CCN(Cc2ccccc2)CC1)c1cc(Br)c(Br)[nH]1 | 60.3% (active)
O=C(NCCCN1CCOCC1)c1ccc(N2CCCC2)c([N+](=O)[O-])c1 | -1.2% (inactive)
COc1ccc(C/C(C)=N/NC(=O)c2cc(C)oc2C)cc1 | 2.67% (inactive)
O=C(NC(=S)N1CCN(Cc2ccccc2)CC1)c1ccccc1 | 14.1% (inactive)
O=C(NC1CCCCC1)c1cc([N+](=O)[O-])ccc1N1CCOCC1 | -6.49% (inactive)
CCn1nc(C)cc1C(=O)N1CCCC(C(=O)c2cccc(OC)c2)C1 (centres undefined) | -7.56% (inactive)
CCS(=O)(=O)c1ccc(O)c(NC(=O)COc2ccc(Cl)cc2)c1 | -12.8% (inactive)
CN(C)S(=O)(=O)c1cc(NC(=O)CN2C(=O)NC3(CCCc4ccccc43)C2=O)ccc1Cl (centres undefined) | 57.4% (active)
